# How the values were obtained:
# [1] = biological target: T1, Inhibitor of nuclear factor kappa-B kinase subunit epsilon (Homo sapiens) (UniProt Q14164); settings: at 1 µM;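 further: reported values are averaged percent inhibition figures against human IKKε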
# T1 sequence (whole entry): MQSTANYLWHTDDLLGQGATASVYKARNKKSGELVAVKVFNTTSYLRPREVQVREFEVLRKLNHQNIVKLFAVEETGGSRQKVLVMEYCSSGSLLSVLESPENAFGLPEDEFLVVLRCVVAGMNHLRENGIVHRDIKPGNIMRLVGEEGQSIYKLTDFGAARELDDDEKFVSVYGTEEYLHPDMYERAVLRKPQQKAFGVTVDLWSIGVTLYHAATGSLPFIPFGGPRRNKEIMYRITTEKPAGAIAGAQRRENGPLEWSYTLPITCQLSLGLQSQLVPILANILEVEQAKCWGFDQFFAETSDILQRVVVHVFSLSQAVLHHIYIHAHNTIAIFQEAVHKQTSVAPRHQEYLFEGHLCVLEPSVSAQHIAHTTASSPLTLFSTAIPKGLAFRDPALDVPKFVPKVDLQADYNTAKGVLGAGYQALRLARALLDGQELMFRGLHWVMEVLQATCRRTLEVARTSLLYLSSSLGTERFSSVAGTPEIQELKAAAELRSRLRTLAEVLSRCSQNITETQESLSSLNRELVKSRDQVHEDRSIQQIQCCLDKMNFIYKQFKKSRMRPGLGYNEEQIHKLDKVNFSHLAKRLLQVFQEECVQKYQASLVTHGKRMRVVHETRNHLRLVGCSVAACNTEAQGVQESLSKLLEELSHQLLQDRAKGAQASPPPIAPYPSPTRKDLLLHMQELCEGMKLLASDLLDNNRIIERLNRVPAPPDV
# [2] = biological target: T2, Serine/threonine-protein kinase Nek1 (Homo sapiens) (UniProt Q96PY6); settings: at 0.1 µM
# T2 sequence (whole entry): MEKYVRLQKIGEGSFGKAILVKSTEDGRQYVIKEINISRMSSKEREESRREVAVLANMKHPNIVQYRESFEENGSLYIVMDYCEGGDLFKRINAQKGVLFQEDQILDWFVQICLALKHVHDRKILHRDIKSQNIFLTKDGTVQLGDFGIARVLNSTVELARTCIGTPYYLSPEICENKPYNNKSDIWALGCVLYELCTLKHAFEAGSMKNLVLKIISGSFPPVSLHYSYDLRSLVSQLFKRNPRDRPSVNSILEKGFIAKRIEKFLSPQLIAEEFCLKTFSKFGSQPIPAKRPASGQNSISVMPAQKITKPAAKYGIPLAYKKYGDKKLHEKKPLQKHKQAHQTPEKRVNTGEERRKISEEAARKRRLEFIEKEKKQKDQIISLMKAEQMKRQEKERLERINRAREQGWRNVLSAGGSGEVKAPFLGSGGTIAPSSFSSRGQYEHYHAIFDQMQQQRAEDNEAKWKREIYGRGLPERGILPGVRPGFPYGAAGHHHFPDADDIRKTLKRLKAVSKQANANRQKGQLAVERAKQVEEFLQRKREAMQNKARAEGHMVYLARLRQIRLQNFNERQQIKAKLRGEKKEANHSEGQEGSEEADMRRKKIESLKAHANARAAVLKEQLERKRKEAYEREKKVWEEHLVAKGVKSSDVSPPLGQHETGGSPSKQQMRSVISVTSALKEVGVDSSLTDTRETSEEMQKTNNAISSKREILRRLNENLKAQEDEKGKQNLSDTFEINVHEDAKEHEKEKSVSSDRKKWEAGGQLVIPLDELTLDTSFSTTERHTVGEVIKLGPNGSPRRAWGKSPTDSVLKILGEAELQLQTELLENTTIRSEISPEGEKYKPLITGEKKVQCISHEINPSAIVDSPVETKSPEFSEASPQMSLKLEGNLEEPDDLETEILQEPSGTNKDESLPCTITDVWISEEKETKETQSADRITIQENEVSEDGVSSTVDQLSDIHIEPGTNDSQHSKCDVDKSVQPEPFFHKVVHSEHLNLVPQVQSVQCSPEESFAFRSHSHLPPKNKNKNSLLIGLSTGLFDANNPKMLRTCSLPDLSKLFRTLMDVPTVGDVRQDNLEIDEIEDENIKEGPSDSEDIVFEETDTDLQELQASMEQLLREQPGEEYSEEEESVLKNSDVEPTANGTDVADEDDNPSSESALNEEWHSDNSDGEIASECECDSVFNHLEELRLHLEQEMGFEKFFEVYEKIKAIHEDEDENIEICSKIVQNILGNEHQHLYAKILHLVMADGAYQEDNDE
# [3] = biological target: T2, Serine/threonine-protein kinase Nek1 (Homo sapiens); settings: at 1 µM
# [4] = biological target: T3, Serine/threonine-protein kinase Nek2 (Homo sapiens) (UniProt P51955); settings: at 0.1 µM
# T3 sequence (whole entry): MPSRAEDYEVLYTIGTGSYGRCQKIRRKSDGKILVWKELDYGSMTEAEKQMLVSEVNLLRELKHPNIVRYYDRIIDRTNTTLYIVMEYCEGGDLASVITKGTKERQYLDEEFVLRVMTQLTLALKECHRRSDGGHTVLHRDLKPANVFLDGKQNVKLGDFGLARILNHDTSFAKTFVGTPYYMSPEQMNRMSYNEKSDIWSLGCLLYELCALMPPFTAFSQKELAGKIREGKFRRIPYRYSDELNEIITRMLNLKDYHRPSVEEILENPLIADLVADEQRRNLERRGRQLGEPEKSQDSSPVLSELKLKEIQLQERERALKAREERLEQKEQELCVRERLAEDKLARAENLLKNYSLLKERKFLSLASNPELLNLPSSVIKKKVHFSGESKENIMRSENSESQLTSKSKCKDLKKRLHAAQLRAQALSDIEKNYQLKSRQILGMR
# [5] = biological target: T3, Serine/threonine-protein kinase Nek2 (Homo sapiens); settings: at 1 µM
# [6] = biological target: Serine/threonine-protein kinase Nek6 (Homo sapiens) (UniProt Q9HC98); settings: at 0.1 µM
# [7] = biological target: Serine/threonine-protein kinase Nek6 (Homo sapiens) (UniProt Q9HC98); settings: at 1 µM
# [8] = biological target: Serine/threonine-protein kinase Nek7 (Homo sapiens) (UniProt Q8TDX7); settings: at 1 µM
# [9] = biological target: T4, Serine/threonine-protein kinase Nek9 (Homo sapiens) (UniProt Q8TD19); settings: at 0.1 µM
# T4 sequence (whole entry): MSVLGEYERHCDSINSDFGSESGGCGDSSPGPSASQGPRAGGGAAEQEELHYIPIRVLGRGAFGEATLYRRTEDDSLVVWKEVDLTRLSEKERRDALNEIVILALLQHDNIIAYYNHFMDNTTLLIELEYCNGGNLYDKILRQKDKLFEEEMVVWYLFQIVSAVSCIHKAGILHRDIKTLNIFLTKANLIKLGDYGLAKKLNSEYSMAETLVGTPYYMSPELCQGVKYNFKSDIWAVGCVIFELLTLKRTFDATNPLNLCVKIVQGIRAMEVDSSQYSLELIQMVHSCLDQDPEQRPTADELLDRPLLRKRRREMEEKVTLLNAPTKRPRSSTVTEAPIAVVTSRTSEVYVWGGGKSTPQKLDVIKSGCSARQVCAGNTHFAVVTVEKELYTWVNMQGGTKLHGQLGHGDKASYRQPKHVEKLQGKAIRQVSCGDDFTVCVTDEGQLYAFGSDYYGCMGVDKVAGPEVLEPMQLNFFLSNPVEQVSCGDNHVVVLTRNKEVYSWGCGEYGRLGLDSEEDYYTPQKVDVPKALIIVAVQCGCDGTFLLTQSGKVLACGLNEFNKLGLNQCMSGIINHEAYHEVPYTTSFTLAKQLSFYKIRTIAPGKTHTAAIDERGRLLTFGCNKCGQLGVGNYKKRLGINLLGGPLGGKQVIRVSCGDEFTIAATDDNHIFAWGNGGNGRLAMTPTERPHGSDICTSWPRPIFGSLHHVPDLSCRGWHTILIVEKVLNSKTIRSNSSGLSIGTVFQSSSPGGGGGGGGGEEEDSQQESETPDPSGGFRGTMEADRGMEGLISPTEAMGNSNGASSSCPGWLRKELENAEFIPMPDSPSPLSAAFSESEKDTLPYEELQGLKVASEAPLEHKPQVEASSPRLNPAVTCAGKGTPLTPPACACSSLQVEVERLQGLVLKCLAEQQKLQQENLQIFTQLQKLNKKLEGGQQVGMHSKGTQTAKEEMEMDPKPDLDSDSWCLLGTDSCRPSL
# [10] = biological target: T4, Serine/threonine-protein kinase Nek9 (Homo sapiens); settings: at 1 µM
# [11] = biological target: Serine/threonine-protein kinase PLK1 (Homo sapiens) (UniProt P53350); settings: at 0.1 µM
# [12] = biological target: Serine/threonine-protein kinase PLK1 (Homo sapiens) (UniProt P53350); settings: at 1 µM
# [13] = biological target: T5, Dual specificity protein kinase TTK (Homo sapiens) (UniProt P33981); settings: at 0.1 µM
# T5 sequence (whole entry): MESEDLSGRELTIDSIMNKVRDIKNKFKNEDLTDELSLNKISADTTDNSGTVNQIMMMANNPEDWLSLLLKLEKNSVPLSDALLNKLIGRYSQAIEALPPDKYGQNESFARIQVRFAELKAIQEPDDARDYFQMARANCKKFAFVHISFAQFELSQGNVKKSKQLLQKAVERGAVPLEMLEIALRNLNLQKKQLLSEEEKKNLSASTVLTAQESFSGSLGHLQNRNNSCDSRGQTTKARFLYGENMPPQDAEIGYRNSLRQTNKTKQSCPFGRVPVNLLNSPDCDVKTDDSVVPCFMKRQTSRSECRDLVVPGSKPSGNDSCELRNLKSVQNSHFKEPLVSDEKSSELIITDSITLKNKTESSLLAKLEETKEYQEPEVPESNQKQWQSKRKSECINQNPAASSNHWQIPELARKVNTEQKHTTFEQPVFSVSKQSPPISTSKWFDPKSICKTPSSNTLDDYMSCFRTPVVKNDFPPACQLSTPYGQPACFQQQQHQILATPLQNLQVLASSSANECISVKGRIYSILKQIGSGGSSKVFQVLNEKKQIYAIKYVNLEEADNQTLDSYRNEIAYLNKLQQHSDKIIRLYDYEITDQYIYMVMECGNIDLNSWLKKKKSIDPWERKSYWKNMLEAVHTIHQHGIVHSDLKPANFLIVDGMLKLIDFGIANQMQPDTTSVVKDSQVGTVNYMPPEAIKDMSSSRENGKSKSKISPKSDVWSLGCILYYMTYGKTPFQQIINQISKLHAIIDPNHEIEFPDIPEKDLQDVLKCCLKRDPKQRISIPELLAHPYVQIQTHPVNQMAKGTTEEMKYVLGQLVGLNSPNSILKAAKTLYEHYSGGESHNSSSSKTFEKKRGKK
# [14] = system: T6, Receptor-type tyrosine-protein kinase FLT3 (Homo sapiens), P36888 [D835Y]; settings: at 1 µM
# T6 sequence (whole entry): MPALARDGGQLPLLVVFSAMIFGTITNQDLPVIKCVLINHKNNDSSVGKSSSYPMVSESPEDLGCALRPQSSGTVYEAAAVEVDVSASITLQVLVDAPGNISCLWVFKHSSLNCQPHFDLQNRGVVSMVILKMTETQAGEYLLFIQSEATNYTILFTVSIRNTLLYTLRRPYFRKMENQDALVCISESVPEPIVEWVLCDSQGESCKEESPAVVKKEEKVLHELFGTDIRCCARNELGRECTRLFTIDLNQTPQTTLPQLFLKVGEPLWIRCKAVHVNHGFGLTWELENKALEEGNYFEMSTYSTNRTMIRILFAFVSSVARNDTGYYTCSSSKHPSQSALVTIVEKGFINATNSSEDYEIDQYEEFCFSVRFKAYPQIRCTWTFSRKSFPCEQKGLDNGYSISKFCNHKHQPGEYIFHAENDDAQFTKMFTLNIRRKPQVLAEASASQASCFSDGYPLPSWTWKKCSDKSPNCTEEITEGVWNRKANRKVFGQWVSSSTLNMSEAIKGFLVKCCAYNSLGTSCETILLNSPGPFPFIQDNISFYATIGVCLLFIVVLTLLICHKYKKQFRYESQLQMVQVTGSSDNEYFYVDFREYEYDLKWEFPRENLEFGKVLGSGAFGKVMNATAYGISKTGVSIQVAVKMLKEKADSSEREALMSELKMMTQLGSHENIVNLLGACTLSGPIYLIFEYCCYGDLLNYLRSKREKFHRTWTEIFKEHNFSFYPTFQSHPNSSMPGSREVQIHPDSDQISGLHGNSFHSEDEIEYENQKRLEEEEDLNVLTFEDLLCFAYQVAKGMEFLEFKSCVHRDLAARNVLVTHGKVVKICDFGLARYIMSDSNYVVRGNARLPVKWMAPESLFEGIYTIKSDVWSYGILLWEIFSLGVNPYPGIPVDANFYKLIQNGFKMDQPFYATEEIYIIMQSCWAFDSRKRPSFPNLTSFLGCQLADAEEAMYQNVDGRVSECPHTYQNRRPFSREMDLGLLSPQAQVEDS
# [15] = biological target: Vascular endothelial growth factor receptor 3 (Homo sapiens) (UniProt P35916); settings: at 0.1 µM
# [16] = biological target: Vascular endothelial growth factor receptor 3 (Homo sapiens) (UniProt P35916); settings: at 1 µM
# [17] = biological target: Macrophage colony-stimulating factor 1 receptor (Homo sapiens) (UniProt P07333); settings: at 0.1 µM
# [18] = biological target: Macrophage colony-stimulating factor 1 receptor (Homo sapiens) (UniProt P07333); settings: at 1 µM
# [19] = biological target: Tyrosine-protein kinase Fyn (Homo sapiens) (UniProt P06241); settings: at 0.1 µM
# [20] = biological target: Serine/threonine-protein kinase Nek7 (Homo sapiens) (UniProt Q8TDX7); settings: at 0.1 µM
# Sequence of Macrophage colony-stimulating factor 1 receptor (Homo sapiens) (P07333 whole entry): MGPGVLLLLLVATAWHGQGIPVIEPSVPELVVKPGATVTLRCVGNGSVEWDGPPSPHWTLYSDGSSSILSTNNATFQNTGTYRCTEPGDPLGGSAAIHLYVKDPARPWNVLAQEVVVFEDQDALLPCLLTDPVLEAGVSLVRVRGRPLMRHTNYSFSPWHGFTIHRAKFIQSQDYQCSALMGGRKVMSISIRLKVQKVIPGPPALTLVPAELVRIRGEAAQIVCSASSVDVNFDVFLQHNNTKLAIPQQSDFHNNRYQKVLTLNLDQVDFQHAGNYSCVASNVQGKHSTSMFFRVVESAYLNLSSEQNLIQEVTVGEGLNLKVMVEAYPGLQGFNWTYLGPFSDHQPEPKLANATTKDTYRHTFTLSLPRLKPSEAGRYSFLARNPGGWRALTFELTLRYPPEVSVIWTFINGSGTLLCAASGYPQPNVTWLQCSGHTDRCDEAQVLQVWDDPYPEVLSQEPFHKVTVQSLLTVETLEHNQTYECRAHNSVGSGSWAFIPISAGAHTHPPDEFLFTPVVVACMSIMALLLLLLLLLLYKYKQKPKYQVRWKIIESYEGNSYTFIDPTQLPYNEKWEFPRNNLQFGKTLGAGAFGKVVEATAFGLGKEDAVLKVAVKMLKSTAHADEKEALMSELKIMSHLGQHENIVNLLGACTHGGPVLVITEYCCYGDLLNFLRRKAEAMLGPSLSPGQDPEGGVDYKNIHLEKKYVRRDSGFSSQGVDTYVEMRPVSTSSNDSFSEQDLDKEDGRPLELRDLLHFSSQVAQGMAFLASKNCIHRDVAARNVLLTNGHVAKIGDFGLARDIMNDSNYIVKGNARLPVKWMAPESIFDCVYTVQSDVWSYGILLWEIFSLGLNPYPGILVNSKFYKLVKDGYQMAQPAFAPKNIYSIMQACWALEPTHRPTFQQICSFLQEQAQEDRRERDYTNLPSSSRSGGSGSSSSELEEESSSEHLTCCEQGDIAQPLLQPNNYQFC
# Sequence of Tyrosine-protein kinase Fyn (Homo sapiens) (P06241 2-537 limits assumed): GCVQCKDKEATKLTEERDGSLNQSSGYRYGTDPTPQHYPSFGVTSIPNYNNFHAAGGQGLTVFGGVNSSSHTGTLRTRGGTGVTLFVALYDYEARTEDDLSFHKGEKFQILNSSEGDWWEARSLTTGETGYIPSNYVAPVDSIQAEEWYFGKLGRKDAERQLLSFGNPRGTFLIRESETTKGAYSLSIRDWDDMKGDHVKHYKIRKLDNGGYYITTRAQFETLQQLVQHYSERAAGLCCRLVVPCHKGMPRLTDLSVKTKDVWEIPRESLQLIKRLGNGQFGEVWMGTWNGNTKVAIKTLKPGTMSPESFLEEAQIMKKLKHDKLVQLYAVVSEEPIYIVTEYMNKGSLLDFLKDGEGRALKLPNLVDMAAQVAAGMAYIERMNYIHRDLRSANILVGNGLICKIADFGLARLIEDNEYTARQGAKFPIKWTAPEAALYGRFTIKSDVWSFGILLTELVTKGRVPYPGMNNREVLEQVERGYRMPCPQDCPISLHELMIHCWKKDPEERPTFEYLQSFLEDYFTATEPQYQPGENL
# Sequence of Vascular endothelial growth factor receptor 3 (Homo sapiens) (P35916 whole entry): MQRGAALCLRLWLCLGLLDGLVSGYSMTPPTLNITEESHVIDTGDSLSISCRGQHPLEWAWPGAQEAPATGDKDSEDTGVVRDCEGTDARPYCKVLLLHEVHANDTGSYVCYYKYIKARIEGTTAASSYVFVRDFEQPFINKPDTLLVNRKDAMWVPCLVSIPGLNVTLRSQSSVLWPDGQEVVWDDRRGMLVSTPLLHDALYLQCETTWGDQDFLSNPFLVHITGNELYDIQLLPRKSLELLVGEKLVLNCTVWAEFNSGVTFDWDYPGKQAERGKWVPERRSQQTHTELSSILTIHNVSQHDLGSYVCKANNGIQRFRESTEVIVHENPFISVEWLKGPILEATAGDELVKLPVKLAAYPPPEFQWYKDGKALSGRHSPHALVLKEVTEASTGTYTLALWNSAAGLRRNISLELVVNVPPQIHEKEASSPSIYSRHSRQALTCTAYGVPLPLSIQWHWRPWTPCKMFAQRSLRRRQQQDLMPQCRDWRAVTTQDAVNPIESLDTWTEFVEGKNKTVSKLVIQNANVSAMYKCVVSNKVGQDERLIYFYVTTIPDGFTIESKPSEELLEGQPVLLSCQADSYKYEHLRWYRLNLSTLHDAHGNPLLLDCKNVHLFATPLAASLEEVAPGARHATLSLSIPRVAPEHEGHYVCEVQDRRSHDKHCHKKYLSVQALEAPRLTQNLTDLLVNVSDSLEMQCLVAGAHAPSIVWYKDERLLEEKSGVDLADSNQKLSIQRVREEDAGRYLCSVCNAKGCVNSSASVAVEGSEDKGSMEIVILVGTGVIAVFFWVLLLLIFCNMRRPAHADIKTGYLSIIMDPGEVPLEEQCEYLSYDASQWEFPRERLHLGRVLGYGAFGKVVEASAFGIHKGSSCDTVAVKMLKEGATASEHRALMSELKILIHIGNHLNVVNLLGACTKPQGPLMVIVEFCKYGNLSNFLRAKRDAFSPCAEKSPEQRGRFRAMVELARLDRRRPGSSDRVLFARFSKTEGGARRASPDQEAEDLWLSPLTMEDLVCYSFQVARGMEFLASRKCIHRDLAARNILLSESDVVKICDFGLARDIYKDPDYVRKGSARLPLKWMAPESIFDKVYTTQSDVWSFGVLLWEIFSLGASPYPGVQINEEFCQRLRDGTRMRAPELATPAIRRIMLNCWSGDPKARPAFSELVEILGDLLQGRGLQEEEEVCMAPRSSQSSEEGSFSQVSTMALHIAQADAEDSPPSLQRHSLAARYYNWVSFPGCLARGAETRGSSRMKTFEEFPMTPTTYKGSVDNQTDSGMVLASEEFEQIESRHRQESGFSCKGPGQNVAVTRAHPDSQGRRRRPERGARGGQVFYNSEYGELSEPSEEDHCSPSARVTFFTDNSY
# Sequence of Serine/threonine-protein kinase Nek7 (Homo sapiens) (Q8TDX7 whole entry, looked up): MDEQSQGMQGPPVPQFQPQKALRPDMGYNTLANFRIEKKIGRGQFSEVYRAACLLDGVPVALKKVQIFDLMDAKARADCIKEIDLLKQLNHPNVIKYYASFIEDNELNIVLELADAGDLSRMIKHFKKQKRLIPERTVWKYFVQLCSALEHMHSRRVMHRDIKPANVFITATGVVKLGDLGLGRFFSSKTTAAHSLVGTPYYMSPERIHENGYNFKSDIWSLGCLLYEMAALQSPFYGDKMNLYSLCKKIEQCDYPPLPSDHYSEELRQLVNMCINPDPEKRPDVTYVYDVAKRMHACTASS
# Sequence of Serine/threonine-protein kinase PLK1 (Homo sapiens) (P53350 whole entry): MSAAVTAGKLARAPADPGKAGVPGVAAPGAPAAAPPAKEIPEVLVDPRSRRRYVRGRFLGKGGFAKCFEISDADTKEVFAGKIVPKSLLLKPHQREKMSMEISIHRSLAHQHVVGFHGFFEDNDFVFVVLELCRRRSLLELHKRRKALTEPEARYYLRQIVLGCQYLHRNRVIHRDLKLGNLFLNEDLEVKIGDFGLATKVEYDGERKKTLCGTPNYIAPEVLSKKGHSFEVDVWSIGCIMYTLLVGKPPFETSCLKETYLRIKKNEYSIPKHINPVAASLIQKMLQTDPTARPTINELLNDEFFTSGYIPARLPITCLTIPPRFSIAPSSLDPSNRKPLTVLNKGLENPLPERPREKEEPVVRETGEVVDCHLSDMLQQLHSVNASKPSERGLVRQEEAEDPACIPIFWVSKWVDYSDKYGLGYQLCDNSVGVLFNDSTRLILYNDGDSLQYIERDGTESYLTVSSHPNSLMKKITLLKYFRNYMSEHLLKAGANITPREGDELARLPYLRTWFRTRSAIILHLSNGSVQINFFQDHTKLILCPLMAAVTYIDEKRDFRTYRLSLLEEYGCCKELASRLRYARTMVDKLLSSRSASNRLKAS
# Sequence of Serine/threonine-protein kinase Nek6 (Homo sapiens) (Q9HC98 whole entry): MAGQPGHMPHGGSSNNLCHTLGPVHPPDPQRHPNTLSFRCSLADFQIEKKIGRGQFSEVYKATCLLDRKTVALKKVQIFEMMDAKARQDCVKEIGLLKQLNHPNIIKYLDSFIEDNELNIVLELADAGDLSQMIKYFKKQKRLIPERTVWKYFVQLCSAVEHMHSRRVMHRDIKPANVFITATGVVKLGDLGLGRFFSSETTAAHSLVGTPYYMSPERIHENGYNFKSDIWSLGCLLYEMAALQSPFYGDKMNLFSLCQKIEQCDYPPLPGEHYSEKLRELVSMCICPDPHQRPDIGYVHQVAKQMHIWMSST
Compound,inhibition [1],inhibition [2],inhibition [3],inhibition [4],inhibition [5],inhibition [6],inhibition [7],inhibition [8],inhibition [9],inhibition [10],inhibition [11],inhibition [12],inhibition [13],inhibition [14],inhibition [15],inhibition [16],inhibition [17],inhibition [18],inhibition [19],inhibition [20]
C/C(Nc1ccc(S(N)(=O)=O)cc1)=C1/C(=O)Nc2ccccc21,2.23%,-0.12%,0.52%,-0.14%,0.19%,-4.26%,-0.83%,-0.23%,2.83%,1.67%,-0.74%,-0.72%,8.06%,46.8%,7.83%,32.9%,12.1%,50.6%,1.2%,
CNC(=O)c1cncc(/C=C/c2c(C)cccc2C)c1,0.54%,-0.56%,2.88%,0.66%,-0.77%,1.65%,0.01%,0.6%,-0.53%,2.51%,1.18%,0.2%,1.49%,5.46%,,-8.92%,12%,44.4%,0.61%,-1.37%
COc1ccc2cc(-c3c(-c4ccncc4)nc(-c4ccc([S+](C)[O-])cc4C)n3C)ccc2c1 (stereo not given),-2.02%,0.36%,0.54%,-0.64%,-0.11%,0.58%,1.1%,0.01%,3.4%,-2.02%,-0.27%,-0.2%,-1.41%,4.56%,2.68%,9.41%,,,1.51%,2.37%
COc1cc2ncn(-c3cc(OCc4ccccc4C(F)(F)F)c(C(C)=O)s3)c2cc1OC,4.7%,2.21%,1.9%,3.91%,4.69%,1.95%,3.34%,,8.54%,5.55%,20.5%,67.7%,6.18%,2.27%,3.53%,5.96%,0.38%,10.8%,1.85%,1.7%

# Source: ChEMBL document CHEMBL1961873, “Compounds: GSK PKIS; Assays: Nanosyn kinase panel” (2012)
